Test results as given in PubChem BioAssay (NCI).
The panel holds about 83,000 compounds, 20% with a hit somewhere; the sample as a whole holds those more often.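 In brief: 96-well plates, 48 h treatment, single concentration, percent growth endpoint.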 Unmarked numbers belong to inactive results. Active and inactive are the calls of the source. Rule for the calls: active = growth percent below 10; inactive = the rest.

What was measured:
Experiment in all cases: NCI-60 one-dose screen, 48 h (100 = growth as untreated, 0 = no growth, -100 = all killed)
Conditions in all cases: 10 µM
HCT-15 colon = system: HCT-15 colon
HT29 colon = system: HT29 colon
SNB-75 CNS = system: SNB-75 CNS
SNB-19 CNS = system: SNB-19 CNS
U251 CNS = system: U251 CNS
PC-3 prostate = system: PC-3 prostate
SK-MEL-5 melanoma = system: SK-MEL-5 melanoma
LOX IMVI melanoma = system: LOX IMVI melanoma
SK-MEL-28 melanoma = system: SK-MEL-28 melanoma
UACC-62 melanoma = system: UACC-62 melanoma

Row | Compound | growth (HCT-15 colon) | growth (HT29 colon) | growth (SNB-75 CNS) | growth (SNB-19 CNS) | growth (U251 CNS) | growth (PC-3 prostate) | growth (SK-MEL-5 melanoma) | growth (LOX IMVI melanoma) | growth (SK-MEL-28 melanoma) | growth (UACC-62 melanoma)
1 | O=C(C=P(c1ccccc1)(c1ccccc1)c1ccccc1)c1ccc(Br)cc1 | 95.2% | 79.1% | 90.9% | 98.6% | 97.1% | 41.7% | 96.6% | 73.4% | 109% | –
2 | NC1CCC(Nc2nc(NCc3ccc(-c4cccs4)nc3)c3ncn(C4CCCC4)c3n2)CC1 (stereo unspecified) | 0.306% (active) | -12.7% (active) | -63.5% (active) | 10.2% | 3.21% (active) | 1.6% (active) | -96.8% (active) | -82.1% (active) | -62.3% (active) | –
3 | CCc1ccc(-c2nnc(COc3ccc(-c4nc5ccc(C)cc5[nH]4)cc3OC)o2)cc1 | 21.9% | 48.9% | -50% (active) | 77.5% | 25.5% | 36.6% | 15.3% | 48.2% | 77.4% | –
4 | COC(=O)c1c(C)nc(Nc2nc3ccccc3s2)nc1-c1ccc(Cl)cc1Cl | 92.2% | 114% | 87.2% | 92.3% | 111% | 91.3% | 105% | 101% | 109% | –
5 | COc1ccc(-c2ccc(-c3ccc(C(=N)N)c(F)c3)s2)cc1 | -78.9% (active) | -90% (active) | -98.9% (active) | -89.6% (active) | -95.1% (active) | -88.6% (active) | -93.9% (active) | -84.3% (active) | -91.5% (active) | –
6 | C/C(=N\NC(=S)N1CCCC1)c1ccccn1 | 31% | 26.3% | 39.2% | – | 4.05% (active) | 24.7% | 4.15% (active) | 1.56% (active) | 24.3% | -35.9% (active)
7 | COc1ccc(-c2nnc(N3CCN(C(=O)CN4CCN(c5ccc(Cl)cc5)CC4)CC3)nc2-c2ccc(OC)cc2)cc1 | 76.8% | 37.3% | 81.4% | – | 80.3% | 25.6% | 51% | 75.9% | – | 58.8%
8 | COc1ccc(/C=C2\SC(=S)N(CCCN3CCOCC3)C2=O)c(OC)c1 | 91.9% | 96.2% | 99.4% | – | 97.3% | 93.2% | 90% | 97.8% | 106% | 90.8%
9 | COc1cc(CSc2nc3ccc(Cl)cc3c(=O)n2Cc2ccccc2)cc(OC)c1OC | 24.9% | 11.7% | -34.5% (active) | – | 32.8% | 55.1% | 25.7% | 39.3% | 43.7% | 16.2%
10 | COc1c(C)c(C)c(OC)c2c1[nH]c(=O)c1c3cccnc3cn21 | 118% | 104% | 106% | – | 106% | 97.3% | 119% | 107% | 125% | 98.4%
11 | [O-]c1c[n+](-c2ccc(Cl)cc2)no1 | 99.4% | 118% | 90.4% | – | 102% | 91.4% | 95.6% | 98% | 109% | 91.5%
12 | CS(=O)(=O)Nc1ccc([N+](=O)[O-])cc1Oc1ccccc1 | 104% | 99.9% | 110% | – | 90.4% | 95.4% | 84.2% | – | 118% | 89.8%
13 | c1ccc(OCCC[P+](c2ccccc2)(c2ccccc2)c2ccccc2)cc1 | 84.7% | 4.29% (active) | -5.17% (active) | – | 8.33% (active) | -0.485% (active) | -69.2% (active) | 2.53% (active) | 26% | 14.6%
14 | CNCCCNCCCN1C(=O)c2ccc3c4c(ccc(c24)C1=O)C(=O)N(CCCNCc1ccccc1OC)C3=O | 28% | -23.4% (active) | 15.9% | – | 6.5% (active) | 1.85% (active) | -94.2% (active) | -58.3% (active) | -48.2% (active) | -42.2% (active)
15 | Oc1ccc(/C=N\Nc2ccccn2)c(O)c1 | 32.7% | 51.6% | 9.86% (active) | – | 26.5% | 61.3% | 39.4% | -6.3% (active) | 64.5% | 7.44% (active)
16 | COc1cc2c3c(cccc3c1)C(=O)N(CCN1CCCC1)C2=O | 20.1% | 0.567% (active) | 23.5% | – | 25.9% | 14.3% | -33.3% (active) | -2.23% (active) | 19.1% | –

Row | Compound | growth (HCT-15 colon) | growth (HT29 colon) | growth (SNB-75 CNS) | growth (SNB-19 CNS) | growth (U251 CNS) | growth (PC-3 prostate) | growth (SK-MEL-5 melanoma) | growth (LOX IMVI melanoma) | growth (SK-MEL-28 melanoma) | growth (UACC-62 melanoma)
17 | C=CCOc1ccc2c(c1)CC=C1[C@@H]2CC[C@]2(C)C(=O)/C(=N/O)C[C@@H]12 | 15% | 26.8% | 115% | – | 89.5% | 87% | 84.7% | 66.9% | 105% | 108%
18 | C=CCn1ccc(=O)nc1SC | 110% | 97.6% | 91.2% | – | 102% | 95.7% | 112% | 99.7% | 112% | 105%
19 | COc1cc(OC)cc(N2CCN(C(=O)Nc3nc4cc(F)ccc4nc3OC)CC2)c1 | – | 3.96% (active) | 27.9% | 28.7% | 17.5% | 22.4% | -42.2% (active) | 23.6% | – | 47.9%
20 | COc1cc(Cn2c(-c3ccccc3)cc3c2-c2oncc2CC3)cc(OC)c1 | 15.3% | -8.38% (active) | 19.5% | – | 18% | 19.2% | 5.07% (active) | 27.3% | 50.1% | 31.6%
21 | COc1ccc2oc(=O)cc(C(c3ccc[nH]3)c3ccc[nH]3)c2c1 | 9.01% (active) | -10.5% (active) | 29.6% | – | -7.61% (active) | 20.3% | -31.4% (active) | 7.59% (active) | 37.7% | 30.7%
22 | Cc1[nH]nc2c(=S)[nH]c(=O)[nH]c12 | 103% | 108% | 89.7% | – | 100% | 97.1% | 94.4% | – | 102% | 88.5%
23 | C#CCn1c(-c2cccc(OCCCCl)c2)nc2c1c(=O)n(C)c(=O)n2C | 86.9% | 102% | 89% | – | 90.7% | 26% | 61.4% | 93.8% | 95.7% | 46.2%
24 | COc1cc(C2C=C(c3ccc(Cl)cc3)N=C3SC(C)=CN32)cc(OC)c1OC (stereo unspecified) | 84.7% | 79.1% | 81.8% | – | 85.1% | 89.2% | 91.9% | – | 105% | 85.5%
25 | Cn1c(=O)c2[nH]c(C(O)c3ccc(Cl)cc3)nc2n(C)c1=O (stereo unspecified) | 102% | 105% | 80.2% | – | 99.5% | 87.9% | 107% | 96.6% | 108% | 93.6%
26 | CC(=O)N(O)c1ccc(/C=C/c2ccccc2)cc1 | 62.7% | 47% | 16% | – | 14.1% | 36.1% | 73.7% | 25.9% | 75.4% | 32.2%
27 | Fc1ccc2[nH]c3c(NCCCN4CCOCC4)ncnc3c2c1 | 91.1% | 66.1% | -0.656% (active) | – | 41.1% | 83% | 92.2% | – | 104% | 92.3%
28 | COc1cc(Cn2c(-c3ccccc3)c(Cl)c3c2-c2oncc2CC3)cc(OC)c1 | 80.8% | 56.1% | 94.8% | – | 37.3% | 60.8% | 109% | 73.8% | 92.3% | 55.4%
29 | COc1ccc(-c2nc(-c3nc4ccc(OC)cc4[nH]3)c3ccccn23)cc1 | 59.7% | 58.6% | 57% | – | 61.6% | 35% | 59% | 71.1% | 98.1% | 79%
30 | COc1cccc2c1C(=O)c1c(O)c3c(c(O)c1C2=O)C[C@@](O)(C(=O)COC(=O)c1ccccc1)C[C@@H]3OC1CC(N)C(O)C(C)O1 (stereo partly specified) | -72% (active) | -95.1% (active) | -84.3% (active) | – | -95.4% (active) | -95.6% (active) | -97.2% (active) | -87.1% (active) | -88.9% (active) | -97% (active)
31 | N=C(N)c1ccc(-c2ccc(-c3cccs3)s2)nc1 | 12.2% | -20.1% (active) | 41.3% | – | 28% | 43.7% | 68.6% | 10.5% | 83.7% | 86.8%
32 | CC(=O)O[C@H]1CC[C@@]2(C)[C@@H](CC[C@@H]3[C@@H]2CC[C@]2(C)C=C(C=O)C[C@@H]32)C1 | 27.5% | 31.4% | 69.5% | – | 22.9% | 62.5% | 75.7% | -71% (active) | 70% | 78.8%
